From PubChem
A selection: hits, their analogues and other compounds. The true share with any hit is near 8%.
KB-V1 cytotox: kills drug-selected multidrug resistant KB-V1 cells. KB-V1 MDR cells viability, CellTiter-Glo, 72 h. Potency, µM (top dose mostly 46.1 µM), usual class: cytotoxic. 3.4% of 400,000 active. AID 1347076; further: on the % scale 0 is the no-effect control and ±100 the full control effect; nearly all actives have a fitted effect of over 60% in size
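Readout: CellTiter-Glo luminescence, 10 min after addition. Cells: KB-V1 MDR subline, 72 h at 37 degrees C with compound. Analysis: corrected, normalized data fitted to concentration-effect curves.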
KB-3-1 cytotox: kills parental KB-3-1 adenocarcinoma cells; 1.4% of 400,000 active; KB-3-1 viability, CellTiter-Glo ATP luminescence, 72 h; Potency, µM (titrated, usually from 46.1 µM), actives largely listed as cytotoxic; further: on the % scale 0 is the no-effect control and ±100 the full control effect; nearly all actives have a fitted effect of over 60% in size
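Multi-concentration cytotoxicity screen in KB-3-1 cells grown in DMEM lacking phenol red with 10% FBS. After 72 h at 37 °C with compound, ATP-dependent luminescence was recorded.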
HT1080 IDH1KD tx: kills HT-1080 cells with IDH1 knockdown | HT-1080 IDH1 knockdown viability, ATP luminescence, 48 h | Potency, µM (titrated, usually from 46.1 µM), for the others: at the highest dose activity, negative = toxicity, hits mostly cytotoxic | 2% of 360,000 active | AID 686971;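 further: 0% = DMSO wells and -100% = cell-free medium wells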
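In this qHTS, HT-1080 cells depleted of IDH1 are exposed for 48 h at 37 °C to compound titrations. Toxicity is scored from CellTiter-Glo luminescence, with DMSO as full viability and medium alone as none.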
SW480 rereplic: DNA re-replication induction in SW480 cells; SW480 DNA re-replication, Hoechst DNA content imaging, 48 h; Potency, µM (doses to about 46.1 µM), for the others: at the highest dose re-replication activation, usual class: activators; 1.8% of 340,000 active; further: % of control where 0% means no effect; nearly all actives have a fitted effect of over 55% in size
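250 cells/well; 23 nL cpd via pin tool; 48 hr, 37 C, 5% CO2; Hoechst 40 min; imager read of total nuclear intensity, ex 405/em 500-530 nm.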
HT1080NT lethal: kills 2HG-producing HT-1080-NT fibrosarcoma cells; HT-1080-NT fibrosarcoma viability, CellTiter-Glo ATP luminescence, 48 h; 1.6% of 360,000 active; Potency, µM (highest dose often 46.1 µM), without a hit: at the top dose activity, negative = less viability, usual class: cytotoxic; AID 686970;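 further: NT is the 2HG producing partner of a matched IDH1 knockdown line; 0% = DMSO-treated cells and -100% = media-only wells without cells; nearly all actives have a fitted effect of over 55% in size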
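Viability of the 2HG-overproducing fibrosarcoma line after 48 hours of compound exposure at 37 degrees C was determined by luminescence with CellTiter-Glo, and concentration-effect curves were then fitted and categorized.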
MCF10A rereplic: DNA re-replication induction in MCF 10a cells | MCF 10A DNA re-replication, Hoechst nuclear intensity, 48 h | Potency, µM (highest dose often 46.1 µM), without a hit: at the highest dose activity, positive = re-replication, most hits filed as activators | 2.9% of 350,000 active | AID 624296; further: % of control where 0% means no effect; nearly all actives have a fitted effect of over 50% in size
* marks the source's active call; other numbers are inactive results. The call rests on the fitted dose curve; in most records, active means well fitted curve in the direction sought with a large enough effect; inconclusive means small, poorly fitted or top-dose-only effect, or another doubt; inactive means no such curve, though single readings can be large; an effect the other way counts as inactive or inconclusive. Potency means the concentration at half of the fitted maximal effect.

What do the screens show for `Cc1c(C(=O)N/N=C/c2cccnc2)sc(=S)n1C`?
KB-V1 cytotox: inactive; KB-3-1 cytotox: inactive; HT1080 IDH1KD tx: -26.0%; SW480 rereplic: inconclusive; HT1080NT lethal: -12.7%; MCF10A rereplic: 17.0%

How did CC(=O)c1cccc(NC(=O)C2Cc3c(-c4ccccc4)ccnc3O2)c1 (centres undefined) do in these assays?
KB-V1 cytotox: inactive; KB-3-1 cytotox: inactive; HT1080 IDH1KD tx: -29.5%; HT1080NT lethal: -14.2%

What do the screens show for `COc1ccc(CCNC(=O)c2ccc3nc(-c4ccco4)c(-c4ccco4)nc3c2)cc1OC`?
KB-V1 cytotox: 7.31µM*; KB-3-1 cytotox: inconclusive; HT1080 IDH1KD tx: inconclusive; SW480 rereplic: inconclusive; HT1080NT lethal: inconclusive; MCF10A rereplic: inconclusive

What do the screens show for `CCC(C(=O)Nc1ccccc1OC)n1nc(C)c2sc3ccccc3c2c1=O` (centres undefined)?
KB-V1 cytotox: inactive; KB-3-1 cytotox: inactive

How did COc1ccc(-c2onc(C)c2C)cc1S(=O)(=O)NCC1CCN(Cc2cc(C)ccc2C)CC1 do in these assays?
KB-V1 cytotox: inactive; KB-3-1 cytotox: inactive

How did COC(=O)[C@]1(C)CCC[C@@]2(C)C3CC[C@]4(OC(C)=O)C[C@@]3(CCC21)CC4=O (some centres undefined) do in these assays?
KB-V1 cytotox: inactive; KB-3-1 cytotox: inactive; HT1080 IDH1KD tx: -0.4%; SW480 rereplic: 1.2%; HT1080NT lethal: -2.4%; MCF10A rereplic: inconclusive

How did O=C(NCC(c1cccs1)N1CCOCC1)c1ccc(Cl)s1 (centres undefined) do in these assays?
KB-V1 cytotox: 16.4µM*; KB-3-1 cytotox: inconclusive; SW480 rereplic: -5.0%; MCF10A rereplic: inconclusive

What do the screens show for `CC(O)(c1ccccc1)c1nc(-c2ccncc2)cs1` (centres undefined)?
KB-V1 cytotox: inconclusive; KB-3-1 cytotox: inactive; HT1080 IDH1KD tx: 0.0%; HT1080NT lethal: active

Results for O=C(C1CC1)N1CCC(c2nc(-c3ccc(S(=O)(=O)NCC4CCCO4)cc3)no2)CC1 (centres undefined) ?
KB-V1 cytotox: inconclusive; KB-3-1 cytotox: inconclusive; HT1080 IDH1KD tx: -25.9%; SW480 rereplic: -0.9%; HT1080NT lethal: inconclusive; MCF10A rereplic: -16.8%

How did CCn1c(N2CCN(S(=O)(=O)c3ccc(Cl)cc3)CC2)nc2ccccc21 do in these assays?
KB-V1 cytotox: 8.2µM*; KB-3-1 cytotox: inconclusive; HT1080 IDH1KD tx: inconclusive; SW480 rereplic: -1.2%; HT1080NT lethal: -27.2%; MCF10A rereplic: -0.7%

What do the screens show for `Cc1ccc2nc(NNC(=O)c3ccc(S(=O)(=O)N4CCc5ccccc5C4)cc3)sc2c1`?
KB-V1 cytotox: inactive; KB-3-1 cytotox: inconclusive; HT1080 IDH1KD tx: 4.61µM*; SW480 rereplic: inconclusive; HT1080NT lethal: inconclusive; MCF10A rereplic: 9.2µM*

Results for CCn1c(=O)c(C(=O)NNC(=O)c2cccc(Cl)c2)c(O)c2ccccc21 ?
KB-V1 cytotox: inconclusive; KB-3-1 cytotox: inactive; HT1080 IDH1KD tx: inconclusive; SW480 rereplic: inconclusive; HT1080NT lethal: 13µM*; MCF10A rereplic: 23.1µM*

What do the screens show for `O=C(CCC1N=C2c3ccccc3N=C(SCC(=O)Nc3ccccc3F)N2C1=O)NCc1ccco1` (centres undefined)?
KB-V1 cytotox: inactive; KB-3-1 cytotox: inactive

Results for COc1ccc(-n2nnnc2-c2cnc(N3CCCC3)nc2C(F)(F)F)cc1 ?
KB-V1 cytotox: 5.17µM*; KB-3-1 cytotox: 18.4µM*; HT1080 IDH1KD tx: -20.5%; SW480 rereplic: -0.6%; HT1080NT lethal: -3.2%; MCF10A rereplic: inconclusive

What do the screens show for `Cc1cccc(C(=O)Nc2nnc(S(=O)(=O)N3c4ccccc4CC3C)s2)c1` (centres undefined)?
KB-V1 cytotox: inactive; KB-3-1 cytotox: inactive

What do the screens show for `O=C(Nc1cccc(C(F)(F)F)c1)c1cccnc1N1CCCC1`?
KB-V1 cytotox: inactive; KB-3-1 cytotox: inactive; HT1080 IDH1KD tx: -8.4%; SW480 rereplic: -2.9%; HT1080NT lethal: -7.9%; MCF10A rereplic: -1.5%

How did CCC1=Nc2cc(C(=O)NCc3ccco3)ccc2Sc2ccccc21 do in these assays?
KB-V1 cytotox: inconclusive; KB-3-1 cytotox: 2.59µM*; HT1080 IDH1KD tx: 5.8µM*; SW480 rereplic: 8.2µM*; HT1080NT lethal: 2.59µM*; MCF10A rereplic: 4.11µM*

Results for CCS(=O)(=O)NCC(c1ccco1)N1CCN(c2ccccc2)CC1 (centres undefined) ?
KB-V1 cytotox: 23.1µM*; KB-3-1 cytotox: inactive; HT1080 IDH1KD tx: -0.6%; SW480 rereplic: 2.3%; HT1080NT lethal: -0.1%; MCF10A rereplic: 5.4%

Results for CN(CC(=O)Nc1ccccc1C(=O)N1CCCC1)S(=O)(=O)c1ccc(Cl)cc1 ?
KB-V1 cytotox: 7.31µM*; KB-3-1 cytotox: inactive; HT1080 IDH1KD tx: -1.3%; SW480 rereplic: -2.0%; HT1080NT lethal: 7.9%; MCF10A rereplic: -1.2%

How did COc1ccc(C(=O)Nc2ccc(N3CCN(C(=O)c4ccccc4)CC3)cc2)cc1[N+](=O)[O-] do in these assays?
KB-V1 cytotox: inconclusive; KB-3-1 cytotox: inactive; HT1080 IDH1KD tx: -15.8%; SW480 rereplic: -12.2%; HT1080NT lethal: -7.9%; MCF10A rereplic: 5.8%

Results for Cc1nn(Cc2c(Cl)cccc2Cl)c(Cl)c1/C=C/C(=O)OCC(=O)NCC(F)(F)F ?
KB-V1 cytotox: inactive; KB-3-1 cytotox: inactive; HT1080 IDH1KD tx: 9.1%; SW480 rereplic: -4.2%; HT1080NT lethal: 4.4%; MCF10A rereplic: -2.1%

What do the screens show for `CCOc1ccc(C(=O)NCCc2sc(-c3ccc(OC)c(OC)c3)nc2C)cc1`?
KB-V1 cytotox: inconclusive; KB-3-1 cytotox: inactive

What do the screens show for `Cc1ccc(NC(=O)C2CCN(S(=O)(=O)c3ccc4c(c3)NC(=O)C(C)S4)CC2)cc1C` (centres undefined)?
KB-V1 cytotox: inactive; KB-3-1 cytotox: inconclusive; HT1080 IDH1KD tx: -20.8%; SW480 rereplic: 0.4%; HT1080NT lethal: inconclusive; MCF10A rereplic: 0.8%

What do the screens show for `COc1cc(NC(=O)c2cccs2)c(OC)cc1NC(=O)CCC(=O)Nc1ccc(C)cc1`?
KB-V1 cytotox: inconclusive; KB-3-1 cytotox: inactive; HT1080 IDH1KD tx: -12.5%; SW480 rereplic: inconclusive; HT1080NT lethal: -2.4%; MCF10A rereplic: 20.6µM*

How did CCOC(=O)c1ccc(NC(=O)C2(c3ccc(Cl)cc3)CCCC2)cc1 do in these assays?
KB-V1 cytotox: inconclusive; KB-3-1 cytotox: inconclusive; HT1080 IDH1KD tx: -17.1%; SW480 rereplic: -18.1%; HT1080NT lethal: -9.8%; MCF10A rereplic: -4.1%

How did O=C(NNc1nc(-c2ccc(Br)cc2)cs1)c1ccco1 do in these assays?
KB-V1 cytotox: inactive; KB-3-1 cytotox: inconclusive; HT1080 IDH1KD tx: inconclusive; SW480 rereplic: inconclusive; HT1080NT lethal: -14.2%; MCF10A rereplic: 2.59µM*
